Data reported in PubChem BioAssay (NCATS).
Inconclusive results are not listed. Activity calls are given as the source filed them. Unless noted, calls come from the whole dose curve; as a rule, active = well fitted curve in the direction sought with a large enough effect; inconclusive = small, poorly fitted or top-dose-only effect, or another doubt; inactive = no such curve, though single readings can be large; an effect the other way counts as inactive or inconclusive.

How the values were obtained:
[1] = target: Ubiquitin carboxyl-terminal hydrolase 1 (Homo sapiens) (UniProt O94782); assay: Inhibitors of USP1/UAF1: Pilot qHTS (AID 504865);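 note: rhodamine fluorescence freed from ubiquitin-rhodamine substrate followed over time; top concentration of the series differs between compounds; % is set by controls: 0 for no effect and ±100 for the full control effect; nearly all actives have a fitted effect of over 35% in size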
Sequence of Ubiquitin carboxyl-terminal hydrolase 1 (Homo sapiens) (O94782 whole entry, looked up): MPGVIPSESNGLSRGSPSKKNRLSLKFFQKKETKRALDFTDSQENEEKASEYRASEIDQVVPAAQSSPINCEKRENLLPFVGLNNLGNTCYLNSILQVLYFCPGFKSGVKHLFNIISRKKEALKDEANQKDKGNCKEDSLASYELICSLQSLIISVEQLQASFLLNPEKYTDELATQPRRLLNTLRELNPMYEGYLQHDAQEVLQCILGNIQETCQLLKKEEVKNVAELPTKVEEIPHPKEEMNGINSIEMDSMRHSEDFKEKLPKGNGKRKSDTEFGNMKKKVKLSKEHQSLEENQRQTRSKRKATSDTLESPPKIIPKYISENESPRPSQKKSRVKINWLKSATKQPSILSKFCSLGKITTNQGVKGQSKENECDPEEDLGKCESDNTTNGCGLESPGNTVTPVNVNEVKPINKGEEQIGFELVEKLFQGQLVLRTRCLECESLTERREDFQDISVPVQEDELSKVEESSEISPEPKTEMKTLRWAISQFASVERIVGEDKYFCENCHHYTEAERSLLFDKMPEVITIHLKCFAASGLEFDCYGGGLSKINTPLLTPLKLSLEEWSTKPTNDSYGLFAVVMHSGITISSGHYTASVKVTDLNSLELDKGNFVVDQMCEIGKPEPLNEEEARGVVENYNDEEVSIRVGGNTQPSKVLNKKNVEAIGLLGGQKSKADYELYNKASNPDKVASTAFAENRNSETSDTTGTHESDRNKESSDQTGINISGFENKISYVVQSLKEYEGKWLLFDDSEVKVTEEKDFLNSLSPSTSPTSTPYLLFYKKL
In short: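 Enzyme-free wells gave the negative control, while test wells held 1nM USP1/UAF1 preincubated with compound for 15 min at room temperature. Ub-Rho at 150nM final started the reaction, and fluorescence at 480/540 nm was recorded kinetically.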

7G8 = assay: qHTS profiling for inhibitors of Plasmodium falciparum proliferation (AID 504749); note: nearly all actives have a fitted effect of over 60% in size; note: potency is the fitted concentration of half-maximal effect;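 for activity, negative = inhibition: 0% = DMSO vehicle and full inhibition = artemisinin control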; conditions: P. falciparum in erythrocytes, SYBR Green DNA, 72 h; series mostly up to 28.7 µM
In short: (§1)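 Each compound contacts P. falciparum-infected red blood cells for 72 h at 37 C; lysis buffer (Tris, EDTA, saponin, Triton X, SYBR Green I) is added and fluorescence measured next morning; values normalized to controls.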

DIV17 = assay: as above; conditions: P. falciparum in erythrocytes, SYBR Green DNA, 72 h; series mostly up to 28.7 µM
In short: as §1

TAB109 = assay: as above; conditions: P. falciparum in erythrocytes, SYBR Green DNA, 72 h; series mostly up to 28.7 µM
In short: as §1

[2] = S16 Schwann cell PMP22 intronic element beta-lactamase assay (AID 624044; calls by dose curve; note: nearly all actives have a fitted effect of over 15% in size; note: potency is the fitted concentration of half-maximal effect;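 for ratio activity, negative = inhibition: 0% = DMSO and -100% = potassium clavulanate positive control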); conditions: S16 rat Schwann cells, PMP22 element beta-lactamase FRET, 24 h; ratio activity, negative = inhibition: at 38.3 µM (top of the series)
In short: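 Beta-lactamase reporter under a PMP22 intronic regulatory element in stable S16 rat Schwann cells; 24 h compound exposure. 460 nm blue signal normalized between DMSO (0%) and potassium clavulanate, with 535 nm FRET tracking viability; curves classed by r2 and response.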

[3] = target: Cytochrome P450 3A4 (Homo sapiens) (UniProt P08684); assay: qHTS Assay for Inhibitors and Substrates of Cytochrome P450 3A4 (AID 884); note: % is set by controls: 0 for no effect and ±100 for the full control effect; nearly all actives have a fitted effect of over 50% in size
Sequence of Cytochrome P450 3A4 (Homo sapiens) (P08684 whole entry, looked up): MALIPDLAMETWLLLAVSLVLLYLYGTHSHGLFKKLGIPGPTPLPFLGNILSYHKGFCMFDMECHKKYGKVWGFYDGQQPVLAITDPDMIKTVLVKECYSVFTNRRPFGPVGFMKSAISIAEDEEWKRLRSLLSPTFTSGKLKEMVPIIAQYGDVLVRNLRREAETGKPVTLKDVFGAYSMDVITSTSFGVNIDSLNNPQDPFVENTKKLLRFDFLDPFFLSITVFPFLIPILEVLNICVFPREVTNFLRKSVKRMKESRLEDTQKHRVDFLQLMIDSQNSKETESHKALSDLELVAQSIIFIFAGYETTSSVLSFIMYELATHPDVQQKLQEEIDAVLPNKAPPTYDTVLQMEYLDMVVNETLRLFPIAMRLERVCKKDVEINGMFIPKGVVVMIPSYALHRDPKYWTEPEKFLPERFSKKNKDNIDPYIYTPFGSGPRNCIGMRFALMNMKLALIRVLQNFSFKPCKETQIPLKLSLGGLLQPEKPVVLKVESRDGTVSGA
In short: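 Luminescent readout of luciferin produced by CYP3A4 (20 nM) dealkylation of Luciferin-PPXE, 25 uM (its KM). NADPH-driven reaction ran 60 min at RT after 10 min compound preincubation; data scaled to 57 uM ketoconazole as 100% inhibition.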

[4] = target: Tyrosyl-DNA phosphodiesterase 1 (Homo sapiens) (UniProt Q9NUW8); assay: Confirmation Assay for Inhibitors of Tyrosyl-DNA Phosphodiesterase (TDP1) (AID 489007); conditions: recombinant human TDP1 enzymatic activity, dose-response; note: potency is the fitted concentration of half-maximal effect; nearly all actives have a fitted effect of over 40% in size
Sequence of Tyrosyl-DNA phosphodiesterase 1 (Homo sapiens) (Q9NUW8 whole entry, looked up): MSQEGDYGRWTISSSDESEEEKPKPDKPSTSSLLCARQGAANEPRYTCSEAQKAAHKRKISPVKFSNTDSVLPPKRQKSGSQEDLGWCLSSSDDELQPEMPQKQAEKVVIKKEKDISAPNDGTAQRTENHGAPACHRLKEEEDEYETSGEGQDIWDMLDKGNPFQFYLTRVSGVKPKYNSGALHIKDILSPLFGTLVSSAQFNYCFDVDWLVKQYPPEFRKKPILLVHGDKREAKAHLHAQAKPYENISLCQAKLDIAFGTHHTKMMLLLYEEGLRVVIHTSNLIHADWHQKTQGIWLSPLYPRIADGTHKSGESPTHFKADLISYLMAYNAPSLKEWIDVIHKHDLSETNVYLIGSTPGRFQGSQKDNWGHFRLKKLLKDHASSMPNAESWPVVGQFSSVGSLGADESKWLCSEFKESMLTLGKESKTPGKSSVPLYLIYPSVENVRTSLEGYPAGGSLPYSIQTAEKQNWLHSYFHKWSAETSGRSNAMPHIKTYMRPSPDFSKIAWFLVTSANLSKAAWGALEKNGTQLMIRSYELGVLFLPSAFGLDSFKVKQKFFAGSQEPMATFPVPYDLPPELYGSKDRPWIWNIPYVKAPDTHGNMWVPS
In short: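 AlphaScreen assay of tyrosine-FITC cleavage from a biotinylated DNA substrate (15 nM) by E. coli-expressed human Tdp1 (1 nM). Sequence: compound preincubation 15 min, reaction 5 min, bead detection 10 min, all at room temperature. No-enzyme wells give maximum signal.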

[5] = target: Glucocorticoid receptor (Homo sapiens) (UniProt P04150); assay: qHTS assay for small molecule agonists of glucocorticoid receptor signaling (AID 588532; active = well fitted curve in the direction sought with a large enough effect in the signal ratio, with a control signal flat; the % refers to the signal ratio;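 note: 100% = dexamethasone at 0.1 µM and 0% = DMSO only wells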); conditions: HeLa MMTV-bla, beta-lactamase ratio, agonist, 18 h; activation: stronger effect = higher value, percent of dexamethasone control, DMSO zero
Sequence of Glucocorticoid receptor (Homo sapiens) (P04150 whole entry, looked up): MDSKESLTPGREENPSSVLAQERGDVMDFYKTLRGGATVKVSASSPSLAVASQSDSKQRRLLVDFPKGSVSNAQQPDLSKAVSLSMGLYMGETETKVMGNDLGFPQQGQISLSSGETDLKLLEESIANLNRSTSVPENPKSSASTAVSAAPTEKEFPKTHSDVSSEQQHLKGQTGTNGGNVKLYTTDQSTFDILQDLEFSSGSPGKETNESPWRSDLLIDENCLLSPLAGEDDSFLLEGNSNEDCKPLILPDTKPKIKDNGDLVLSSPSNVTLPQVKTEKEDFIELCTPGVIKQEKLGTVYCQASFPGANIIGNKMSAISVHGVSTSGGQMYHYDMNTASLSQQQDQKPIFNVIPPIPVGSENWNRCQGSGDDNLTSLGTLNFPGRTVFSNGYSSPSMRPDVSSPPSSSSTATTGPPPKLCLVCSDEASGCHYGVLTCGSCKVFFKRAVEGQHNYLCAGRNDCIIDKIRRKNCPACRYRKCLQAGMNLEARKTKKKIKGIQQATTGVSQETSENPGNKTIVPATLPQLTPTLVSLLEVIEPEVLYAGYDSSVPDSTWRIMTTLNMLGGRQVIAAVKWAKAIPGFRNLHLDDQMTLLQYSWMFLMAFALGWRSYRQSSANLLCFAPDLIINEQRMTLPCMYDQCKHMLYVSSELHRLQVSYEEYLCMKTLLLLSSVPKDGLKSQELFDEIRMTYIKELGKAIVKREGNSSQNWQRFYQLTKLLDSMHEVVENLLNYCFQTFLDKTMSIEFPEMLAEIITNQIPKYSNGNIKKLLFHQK
In short: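 Cells were plated and rested 3-5 h at 37 C, compounds were added in titration and incubated 18 h, then CCF4 substrate was loaded for 2 h at RT before reading blue/green fluorescence. EC50 came from Hill-equation fitting.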

[6] = target: Peroxisome proliferator-activated receptor delta (Homo sapiens) (UniProt Q03181); assay: qHTS assay for small molecule agonists of peroxisome proliferator-activated receptor delta signaling (AID 588534; calls by dose curve;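 note: 0% = DMSO basal wells and 100% = positive control agonist at 10 µM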)
Sequence of Peroxisome proliferator-activated receptor delta (Homo sapiens) (Q03181 whole entry, looked up): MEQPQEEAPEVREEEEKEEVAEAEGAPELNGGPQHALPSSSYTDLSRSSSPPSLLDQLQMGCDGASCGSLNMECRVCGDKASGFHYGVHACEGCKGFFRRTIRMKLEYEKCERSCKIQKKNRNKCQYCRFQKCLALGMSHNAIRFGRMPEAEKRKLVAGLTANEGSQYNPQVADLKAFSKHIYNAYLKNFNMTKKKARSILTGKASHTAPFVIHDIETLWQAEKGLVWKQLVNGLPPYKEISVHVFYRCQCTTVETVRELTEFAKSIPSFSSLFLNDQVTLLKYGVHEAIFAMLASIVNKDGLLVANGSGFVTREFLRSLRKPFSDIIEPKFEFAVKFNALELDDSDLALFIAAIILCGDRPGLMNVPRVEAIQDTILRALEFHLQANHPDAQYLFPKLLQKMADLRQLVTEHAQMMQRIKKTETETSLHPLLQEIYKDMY
In short: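 Agonist-mode beta-lactamase reporter readout (CCF4 dye, 2 h at RT) after 18 h at 37 °C exposure to a titration; Hill-equation fitting gave EC50 and maximal response.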

[7] = target: Peroxisome proliferator-activated receptor delta (Homo sapiens) (UniProt Q03181); assay: qHTS assay for small molecule antagonists of peroxisome proliferator-activated receptor delta signaling (AID 588535; active = well fitted inhibition curve with a large enough effect in the signal ratio, with a control signal flat, not every such curve was filed as active; the % refers to the signal ratio)
In short: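 Fluorescence from CCF4-loaded GeneBLAzer PPAR-delta-UAS-bla HEK293T cells (2 hrs RT loading) quantified reporter inhibition after an 18 hr, 37 C compound exposure across a titration.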

[8] = target: Vitamin D3 receptor (Homo sapiens) (UniProt P11473); assay: qHTS assay for small molecule antagonists of vitamin D receptor signaling (AID 588541; calls by dose curve;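 note: receptor activated by calcitriol during compound treatment; % is set by controls: 0 for no effect and ±100 for the full control effect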)
Sequence of Vitamin D3 receptor (Homo sapiens) (P11473 whole entry, looked up): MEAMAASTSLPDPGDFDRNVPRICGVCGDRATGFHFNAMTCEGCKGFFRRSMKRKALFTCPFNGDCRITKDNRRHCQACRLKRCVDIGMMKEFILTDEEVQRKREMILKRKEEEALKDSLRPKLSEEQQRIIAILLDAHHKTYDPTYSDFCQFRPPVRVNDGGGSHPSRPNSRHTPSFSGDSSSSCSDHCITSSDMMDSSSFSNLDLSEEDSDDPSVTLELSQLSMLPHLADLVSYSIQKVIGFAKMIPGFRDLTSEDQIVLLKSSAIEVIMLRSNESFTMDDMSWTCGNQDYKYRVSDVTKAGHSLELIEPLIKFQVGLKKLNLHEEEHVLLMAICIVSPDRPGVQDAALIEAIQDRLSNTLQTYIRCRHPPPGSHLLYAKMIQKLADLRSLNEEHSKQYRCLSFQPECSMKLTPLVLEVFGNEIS
In short: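 VDR-UAS-bla HEK293T cells in 2% charcoal-stripped FBS were stimulated with 1-alpha,25-dihydroxyvitamin D3 (3 nM final) plus compound for 16 h at 37 C. The beta-lactamase CCF4 readout was normalized to 50 nM agonist and DMSO, and Hill fits gave IC50.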

[9] = qHTS assay for small molecule antagonists of retinoid X receptor alpha signaling (AID 588546; active = well fitted inhibition curve with a large enough effect in the signal ratio, with a control signal flat, not every such curve was filed as active; the % refers to the signal ratio;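 note: cells stimulated with 9-cis-retinoic acid as agonist; % is set by controls: 0 for no effect and ±100 for the full control effect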); conditions: HEK293T RXRa-UAS-bla, beta-lactamase ratio, antagonist mode; measured here: W530 green channel, cytotoxicity proxy
In short: (§2)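 Beta-lactamase reporter inhibition, read as CCF4 fluorescence ratio (ex 405, em 460/530 nm) after 2 h at RT. HEK293T UAS-bla cells, 2500/well, were stimulated with 9-cis-RA at 500 or 100 nM final alongside test compound for 18 h at 37 C.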

[10] = target: Retinoic acid receptor RXR-alpha (Homo sapiens) (UniProt P19793); assay: as above; conditions: HEK293T RXRa-UAS-bla, beta-lactamase ratio, antagonist mode
Sequence of Retinoic acid receptor RXR-alpha (Homo sapiens) (P19793 whole entry, looked up): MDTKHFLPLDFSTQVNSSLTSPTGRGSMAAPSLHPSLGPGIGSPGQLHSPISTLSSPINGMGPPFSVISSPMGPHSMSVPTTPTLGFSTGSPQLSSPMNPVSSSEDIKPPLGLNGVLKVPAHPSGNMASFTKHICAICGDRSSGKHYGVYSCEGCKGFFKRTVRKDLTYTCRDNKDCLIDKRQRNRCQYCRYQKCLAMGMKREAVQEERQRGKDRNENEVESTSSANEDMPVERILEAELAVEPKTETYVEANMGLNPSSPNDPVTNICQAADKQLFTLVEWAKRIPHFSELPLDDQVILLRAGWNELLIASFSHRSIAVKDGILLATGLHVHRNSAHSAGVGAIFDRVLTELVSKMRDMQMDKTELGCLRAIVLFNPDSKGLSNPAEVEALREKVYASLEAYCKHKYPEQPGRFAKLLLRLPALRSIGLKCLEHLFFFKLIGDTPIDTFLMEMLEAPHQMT
In short: as §2

CC1(C)S[C@@H]2[C@H](N)C(=O)N2C1C(=O)O (some centres undefined)
inactive: Potency [1] | Potency (7G8) | Potency (DIV17) | Potency (TAB109)

C[C@H](N)Cc1ccccc1
inactive: Potency [1] | Potency [2] | Potency (7G8) | Potency (TAB109)

CCCCCC(O)C1C(=O)OC(C)C(O)\C=C/C=C\C=C/C=C\C=C(\C)C(O)C(O)C(O)CC(O)CC(O)CC(O)CC(O)CC1O (centres undefined)
inactive: Potency [1] | Potency (7G8) | Potency (DIV17) | Potency (TAB109)

O=[N+]([O-])OC1CO[C@H]2C(O[N+](=O)[O-])COC12 (some centres undefined)
inactive: Potency [3] | Potency [1] | Potency [2] | Potency (7G8) | Potency (DIV17) | Potency (TAB109)

CCOC(=O)/C=C(C)/C=C/CC(C)CCCC(C)C (centres undefined)
inactive: Potency [1] | Potency [2] | Potency (7G8) | Potency (DIV17) | Potency (TAB109)

CN1C2CCC1C(C(=O)O)C(OC(=O)c1ccccc1)C2 (centres undefined)
inactive: Potency [1] | Potency [2] | Potency (7G8) | Potency (DIV17) | Potency (TAB109)

CCCCCCC(=O)O[C@H]1CC[C@H]2[C@@H]3CCC4CC(=O)C=C(C)[C@]4(C)[C@H]3CC[C@]12C (some centres undefined)
active: Potency (7G8) 8.91 µM
inactive: Potency [2] | Potency (TAB109)

O=C1NC(=S)NC(=O)C1=Cc1ccc2c(c1)CCN2CCCCl
active: Potency [4] 2.51 µM

COc1ccc2c3c1O[C@H]1[C@@H](O)C=C[C@H]4C(C2)NCCC341 (some centres undefined)
inactive: Potency [1] | Potency [2] | Potency (7G8) | Potency (DIV17) | Potency (TAB109)

C[C@@H]1CC[C@H]2[C@@H](C)C(=O)O[C@@H]3OC4(C)CC[C@@H]1C32OO4 (some centres undefined)
inactive: Potency [1] | Potency [2]
active: Potency (7G8) 0.0016 µM | Potency (DIV17) 0.0095 µM | Potency (TAB109) 0.0045 µM

C#CCN1CC(=O)N(COC(=O)[C@@H]2[C@@H](C=C(C)C)C2(C)C)C1=O
inactive: activation [5] -0.459% | outcome [6] | Potency [7] | Potency [8] | max response [10] -19.9% | Potency [2] | Potency (7G8) | Potency (DIV17) | Potency (TAB109)
-1.89%: max response [9]

OCC(O)[C@H]1O[C@@H]2O[C@H](C(Cl)(Cl)Cl)O[C@@H]2[C@H]1O (some centres undefined)
inactive: Potency [1] | Potency [2] | Potency (7G8) | Potency (DIV17) | Potency (TAB109)

CC1OC(O[C@H]2C[C@@H](O)[C@]3(CO)[C@@H]4C(CC[C@]3(O)C2)[C@@]2(O)CC[C@H](C3=CC(=O)OC3)[C@@]2(C)C[C@H]4O)C(O)C(O)C1O (some centres undefined)
inactive: Potency [1] | Potency [2] | Potency (7G8) | Potency (DIV17) | Potency (TAB109)

CCCN1CCCC2Cc3nc(N)ncc3CC21 (centres undefined)
inactive: Potency [1] | Potency [2] | Potency (7G8) | Potency (DIV17) | Potency (TAB109)

CCOC(=O)C1CCN(/C=C2/C(=O)NC(=O)N(Cc3ccco3)C2=O)CC1
active: Potency [4] 44.7 µM

COC(C(=O)C(O)C(C)O)C1Cc2cc3cc(OC4CC(OC5CC(O)C(OC)C(C)O5)C(OC(C)=O)C(C)O4)c(C)c(O)c3c(O)c2C(=O)C1OC1CC(OC2CC(OC3CC(C)(O)C(OC(C)=O)C(C)O3)C(O)C(C)O2)C(O)C(C)O1 (centres undefined)
active: Potency [2] 0.0794 µM | Potency (7G8) 0.112 µM | Potency (DIV17) 2.69 µM | Potency (TAB109) 0.794 µM

Nc1nc(O)c(-c2ccccc2)o1
inactive: Potency [1] | Potency [2] | Potency (7G8) | Potency (DIV17) | Potency (TAB109)

C=C1Nc2ccccc2C(=O)N1c1ccccc1C
inactive: Potency [1] | Potency (7G8) | Potency (DIV17) | Potency (TAB109)

OC[C@@H](O)[C@H]1O[C@@H]2OC(C(Cl)(Cl)Cl)O[C@H]2[C@H]1O (some centres undefined)
inactive: Potency [1] | Potency [2] | Potency (7G8) | Potency (DIV17) | Potency (TAB109)

[S]=[Sb][S][Sb]=[S]
inactive: Potency [1] | Potency [2] | Potency (7G8) | Potency (DIV17) | Potency (TAB109)

CCCCCc1cc(O)c2c(c1)OC(C)(C)C1CC=C(C)CC21 (centres undefined)
active: Potency (7G8) 0.708 µM | Potency (DIV17) 1.51 µM | Potency (TAB109) 3.16 µM

Cc1ccc2c(c1)[C@@H]1CN(C)CC[C@H]1N2
inactive: Potency [1] | Potency [2] | Potency (7G8) | Potency (DIV17) | Potency (TAB109)
